Assay results from PubChem BioAssay (Tox21).
Records with an inconclusive call do not appear. Activity calls are given as the source filed them. Unless noted, calls come from the whole dose curve; as a rule, active = well fitted curve in the direction sought with a large enough effect in the repeat runs; inconclusive = weak or mixed curves; inactive = no such curve, though single readings can be large; an effect the other way counts as inactive or inconclusive.

Legend:
[1] = qHTS assay to identify small molecule agonists of the NFkB signaling pathway (AID 1159509; active = well fitted curve in the direction sought with a large enough effect in the signal ratio in the repeat runs, not every such curve was filed as active; the % refers to the signal ratio; note: series mostly up to about 61 µM)
How it was run: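 Pathway activation was measured in ME-180 cells stably expressing beta-lactamase under NF-kB response element control. Substrate cleavage was read as the 460/530 nm emission shift after 5 hr compound incubation.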

[2] = qHTS assay to identify small molecule agonists of the NFkB signaling pathway - cell viability counter screen (AID 1159515; calls by dose curve; note: series mostly up to about 61 µM; nearly all actives have a fitted effect of over 55% in size)
How it was run: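 Read by CellTiter-Glo luminescence (30 min, room temperature) in the wells also used for the beta-lactamase FRET read. ME-180 NFkB-bla cells at 2,000 per well were plated overnight, then exposed to compound for 5 hr at 37 C.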

[3] = qHTS assay to identify small molecule agonists of the endoplasmic reticulum stress response signaling pathway (AID 1159516; active = well fitted activation curve with a large enough effect in the signal ratio in the repeat runs, not every such curve was filed as active; the % refers to the signal ratio)
How it was run: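 Ratiometric FRET readout (405 nm excitation; 460 and 530 nm emission) of a beta-lactamase gene driven by the ER stress response element, after 2 hr substrate loading. HeLa ESRE-bla cells were seeded overnight and treated with compounds for only 5 hr at 37 C.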

[4] = qHTS assay to identify small molecule agonists of the endoplasmic reticulum stress response signaling pathway - cell viability counter screen (AID 1159517; calls by dose curve; note: series mostly up to about 61 µM; nearly all actives have a fitted effect of over 50% in size)
How it was run: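 In parallel with the ESRE reporter read, cytotoxicity was scored by CellTiter-Glo luminescence (30 min, room temperature) on HeLa ESRE-bla cells dosed for 5 hr.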

[5] = qHTS assay to identify small molecule antagonists of the retinoid-related orphan receptor gamma (ROR-gamma) signaling pathway - cell viability counter screen (AID 1159520); note: nearly all actives have a fitted effect of over 50% in size
How it was run: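 Tet-on ROR gamma CHO cells were given compounds for 2 hr, then doxycycline hyclate at 1 uM final, and incubated 16 hr at 37 C. Viability was measured as ATP content by CellTiter-Glo luminescence.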

[6] = target: Nuclear receptor ROR-gamma (Homo sapiens) (UniProt P51449); test: qHTS assay to identify small molecule antagonists of the retinoid-related orphan receptor gamma (ROR-gamma) signaling pathway (AID 1159521;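 note: CHO cells with doxycycline inducible ROR-gamma driving an RORE luciferase reporter; top concentration of the series differs between compounds; nearly all actives have a fitted effect of over 50% in size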)
How it was run: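 Luminescence readout (ONE-Glo, 30 min RT) after 16 h doxycycline induction; loss of signal scored as antagonism. CHO cells with TET-inducible RORγ and RORE-LUC reporter; compounds added 2 h before 1 uM final doxycycline.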

[7] = qHTS assay to identify small molecule agonists of the AP-1 signaling pathway - cell viability counter screen (AID 1159525; calls by dose curve; note: nearly all actives have a fitted effect of over 55% in size)
How it was run: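 Same-well cytotoxicity counter screen of the Tox21 10K library in ME-180 cells. The readout is ATP-dependent luminescence after 5 h compound treatment. Data are normalised to DMSO and tetra n-octyl ammonium bromide controls.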

[8] = qHTS assay to identify small molecule agonists of the AP-1 signaling pathway (AID 1159526; calls by dose curve)
[9] = target: Retinoic acid receptor RXR-alpha (Homo sapiens) (UniProt P19793); test: qHTS assay to identify small molecule agonists of the RXR signaling pathway (AID 1159527; calls by dose curve; note: nearly all actives have a fitted effect of over 35% in size)
How it was run: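 Agonist mode; 9-cis retinoic acid positive control. HEK 293T UAS-bla reporter cells, 2% charcoal-stripped FBS, 16 hr compound exposure at 37 C/5% CO2. LiveBLAzer B/G FRET substrate 2 hr RT; ex 405, em 460/530 nm.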

[10] = qHTS assay to identify small molecule agonists of the RXR signaling pathway - cell viability counter screen (AID 1159529); note: series mostly up to about 77 µM; nearly all actives have a fitted effect of over 50% in size
How it was run: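 Luminescence from CellTiter-Glo (30 min, RT) measured viability in the same wells as the beta-lactamase reporter readout. Cells: GeneBLAzer RXR-alpha HEK 293T, 2% charcoal-stripped FBS. Compound exposure 16 hr, 37 C.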

[11] = qHTS assay to identify small molecule antagonists of the retinoid acid receptor (RAR) signaling pathway - cell viability counter screen (AID 1159551); note: nearly all actives have a fitted effect of over 35% in size
How it was run: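 Cytotoxicity counter screen: ATP content quantified by CellTiter-Glo luminescence in C3RL4 cells treated 6 hr at 37 C with compound and retinol (1 uM final). Cells plated at 1,000/well and cultured overnight before dosing.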

[12] = qHTS assay to identify small molecule antagonists of the retinoic acid receptor (RAR) signaling pathway (AID 1159552; note: nearly all actives have a fitted effect of over 50% in size)
How it was run: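 Luminescence from a RARE luciferase reporter in C3RL4 cells served as read-out. Cells received compounds together with 1 uM final retinol and incubated 6 hr at 37 C before detection reagent was added for 30 min at room temperature.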

[13] = qHTS assay to identify small molecule agonists of the retinoic acid receptor (RAR) signaling pathway (AID 1159553)
How it was run: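 Luminescence was measured 30 min after luciferase reagent addition at room temperature. Before that, C3RL4 reporter cells (1,000 per well, plated overnight) were treated with compound for 6 hr at 37 C and 5% CO2.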

[14] = qHTS assay to identify small molecule antagonists of the estrogen related receptor (ERR) signaling pathway from Tox21 library - cell viability counter screen (AID 1224834); note: nearly all actives have a fitted effect of over 30% in size
How it was run: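 CellTiter-Fluor fluorescence, read after 30 min at 37 C, measures viability of ERR cells. Cells plated at 2,000/well and incubated 6 h before pin-tool compound addition, then exposed 17.5 hours at 37 C.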

[15] = target: Luciferin 4-monooxygenase (Photinus pyralis) (UniProt P08659); test: qHTS assay to identify small molecule inhibitors of firefly luciferase (AID 1224835); note: series mostly up to about 120 µM; nearly all actives have a fitted effect of over 25% in size
How it was run: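 Biochemical qHTS: compounds run as interplate titrations against purified firefly enzyme, with D-luciferin and ATP each at its KM concentration. Light output recorded by CCD imaging.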

[16] = qHTS assay to identify small molecule agonists of the constitutive androstane receptor (CAR) signaling pathway - cell viability counter screen (AID 1224836); note: series mostly up to about 92 µM; nearly all actives have a fitted effect of over 45% in size
How it was run: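 Viability read-out: CellTiter-Fluor fluorescence after 23 h compound exposure at 37 C/5% CO2 in double-stable HepG2-CYP2B6-hCAR cells, with PK11195 present at 0.75 uM final; compounds tested in 15-point titration.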

[17] = qHTS assay to identify small molecule antagonists of the constitutive androstane receptor (CAR) signaling pathway - cell viability counter screen (AID 1224837); note: series mostly up to about 92 µM; nearly all actives have a fitted effect of over 45% in size
How it was run: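 Cytotoxicity counter-screen: CellTiter-Fluor fluorescence after 23 h compound exposure (15-point qHTS) in double-stable HepG2-CYP2B6-hCAR cells, with 50 nM CITCO added.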

[18] = target: Nuclear receptor subfamily 1 group I member 3 (Homo sapiens) (UniProt Q14994); test: qHTS assay to identify small molecule antagonists of the constitutive androstane receptor (CAR) signaling pathway (AID 1224838);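 note: HepG2 cells stably expressing hCAR with CYP2B6 luciferase reporter stimulated by CITCO; nearly all actives have a fitted effect of over 40% in size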
How it was run: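 Antagonism measured as luciferase signal (ONE-Glo, 30 min, room temperature) in CAR-stimulated cells: HepG2-CYP2B6-hCAR double-stable line exposed 24 hr at 37 C to compound in a 15-point series plus 50 nM CITCO.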

[19] = target: Nuclear receptor subfamily 1 group I member 3 (Homo sapiens) (UniProt Q14994); test: qHTS assay to identify small molecule agonists of the constitutive androstane receptor (CAR) signaling pathway (AID 1224839);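 note: HepG2 cells stably carrying human CAR and a CYP2B6 luciferase reporter; series mostly up to about 92 µM; nearly all actives have a fitted effect of over 15% in size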
How it was run: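 Luminescence read-out (ONE-Glo, 30 min, room temperature) from double-stable HepG2-CYP2B6-hCAR cells exposed 24 h to 15-point compound series in presence of 0.75 uM PK11195 final.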

[20] = qHTS assay to identify small molecule antagonists of the vitamin D receptor (VDR) signaling pathway - cell viability counter screen (AID 743225); note: nearly all actives have a fitted effect of over 50% in size
How it was run: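 Viability counter screen run in the same wells as the beta-lactamase reporter assay: HEK 293T VDR-UAS-bla cells, 16 h compound exposure at 37C with 3 nM (final) 1-alpha,25-dihydroxyvitamin D3. CellTiter-Glo luminescence, 30 min, room temperature.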

Measured: Potency

Chain of Nuclear receptor subfamily 1 group I member 3 (Homo sapiens) (Q14994 whole entry, looked up): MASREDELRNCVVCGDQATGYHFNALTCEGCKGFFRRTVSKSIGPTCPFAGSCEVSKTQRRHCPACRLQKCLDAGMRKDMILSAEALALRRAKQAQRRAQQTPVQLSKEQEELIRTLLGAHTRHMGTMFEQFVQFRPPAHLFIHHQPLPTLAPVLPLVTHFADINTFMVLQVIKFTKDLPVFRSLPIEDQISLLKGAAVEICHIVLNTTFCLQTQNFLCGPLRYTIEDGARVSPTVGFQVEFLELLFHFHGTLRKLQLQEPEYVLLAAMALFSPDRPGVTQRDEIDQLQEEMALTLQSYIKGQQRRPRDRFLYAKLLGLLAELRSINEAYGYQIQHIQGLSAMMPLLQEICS
Chain of Luciferin 4-monooxygenase (Photinus pyralis) (P08659 whole entry, looked up): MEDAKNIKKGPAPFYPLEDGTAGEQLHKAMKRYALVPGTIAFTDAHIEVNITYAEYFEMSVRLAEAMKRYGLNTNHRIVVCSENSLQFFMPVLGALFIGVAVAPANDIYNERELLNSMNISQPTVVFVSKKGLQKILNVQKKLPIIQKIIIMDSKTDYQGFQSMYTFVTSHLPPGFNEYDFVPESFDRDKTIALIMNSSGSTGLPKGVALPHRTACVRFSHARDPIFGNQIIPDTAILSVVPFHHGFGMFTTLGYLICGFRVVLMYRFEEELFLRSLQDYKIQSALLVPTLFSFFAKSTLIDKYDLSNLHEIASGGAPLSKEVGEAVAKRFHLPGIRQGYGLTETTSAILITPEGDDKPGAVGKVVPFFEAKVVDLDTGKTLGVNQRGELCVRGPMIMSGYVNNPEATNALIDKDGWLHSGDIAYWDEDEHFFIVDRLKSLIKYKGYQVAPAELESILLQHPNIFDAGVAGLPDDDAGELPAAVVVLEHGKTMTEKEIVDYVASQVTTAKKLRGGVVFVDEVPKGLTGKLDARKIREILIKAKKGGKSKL
Chain of Retinoic acid receptor RXR-alpha (Homo sapiens) (P19793 whole entry, looked up): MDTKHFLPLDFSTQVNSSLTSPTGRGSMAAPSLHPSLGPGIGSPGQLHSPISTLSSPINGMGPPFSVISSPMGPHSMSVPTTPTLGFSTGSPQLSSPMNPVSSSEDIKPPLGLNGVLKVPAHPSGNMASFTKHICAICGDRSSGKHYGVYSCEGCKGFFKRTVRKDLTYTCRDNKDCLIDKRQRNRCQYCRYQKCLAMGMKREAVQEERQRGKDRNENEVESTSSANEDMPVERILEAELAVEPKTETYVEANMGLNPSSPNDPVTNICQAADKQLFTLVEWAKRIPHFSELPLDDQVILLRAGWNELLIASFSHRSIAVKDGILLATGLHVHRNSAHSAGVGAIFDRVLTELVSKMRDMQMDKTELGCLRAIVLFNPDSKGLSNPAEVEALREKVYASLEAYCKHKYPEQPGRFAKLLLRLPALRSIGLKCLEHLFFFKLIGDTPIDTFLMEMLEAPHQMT

O=C1CCCCO1
not listed: [19] | [20]
inactive: all other assays above

CCOc1cccc(N)c1
not listed: [20]
inactive: all other assays above

CC(C)COC(=O)c1ccccc1
not listed: [20]
inactive: all other assays above

CCC(=O)CC
not listed: [20]
inactive: all other assays above

CCO
not listed: [20]
inactive: all other assays above

C=CC(=O)OCC1CCCO1 (stereo not drawn)
not listed: [20]
inactive: all other assays above

C[Si]1(C)O[Si](C)(C)O[Si](C)(C)O[Si](C)(C)O[Si](C)(C)O1
inactive: all assays above

CC(=O)OCC(=O)Nc1cc(C#N)cc(NC(=O)COC(C)=O)c1Cl
inactive: all assays above

CN(C)CC/C=C1/c2ccccc2COc2ccc(CC(=O)O)cc21
inactive: all assays above

Cc1ccc(C)c([N+](=O)[O-])c1
inactive: all assays above

CC1=NN(c2ccc(S(=O)(=O)O)cc2)C(=O)C1
inactive: all assays above

N#Cc1cscn1
inactive: all assays above

O=C(NCN1CCOCC1)c1cnccn1
inactive: all assays above

CC(=O)CC(=O)OC(C)(C)C
inactive: all assays above

CCCCOCCOC(=O)COc1ccc(Cl)cc1Cl
inactive: all assays above
